Experiment [1] is described as follows: qHTS assay to identify small molecule antagonists of the glucocorticoid receptor (GR) signaling pathway - cell viability counter screen (AID 720693). Note: nearly all actives have a fitted effect of over 55% in size. Note: potency is the fitted concentration of half-maximal effect.
The nature of experiment [2]: qHTS assay for identifying genotoxic compounds that show differential cytotoxicity against isogenic chicken DT40 cell lines with known DNA damage response pathways - wild type cell line (AID 743012). Note: nearly all actives have a fitted effect of over 60% in size. Note: potency is the fitted concentration of half-maximal effect. Put shortly: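 CellTiter-Glo luminescence readout of viability in wild type DT40 cells after 40 h compound exposure at 37 C/5% CO2; 300 cells/well; reagent incubated 30 min at room temperature before reading.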
In general terms: In qHTS, concentration-response curves come from the screen itself.

Experiment [3] can be described thus: qHTS assay for identifying genotoxic compounds that show differential cytotoxicity against isogenic chicken DT40 cell lines with known DNA damage response pathways - Rev3 mutant cell line (AID 743014). Note: nearly all actives have a fitted effect of over 55% in size. Note: potency is the fitted concentration of half-maximal effect.
Experiment [4] in a line: qHTS assay for identifying genotoxic compounds that show differential cytotoxicity against isogenic chicken DT40 cell lines with known DNA damage response pathways - Rad54/Ku70 mutant cell line (AID 743015). Note: nearly all actives have a fitted effect of over 60% in size. Note: potency is the fitted concentration of half-maximal effect.
Experiment [5] is described as follows: qHTS assay to identify small molecule antagonists of the androgen receptor (AR) signaling pathway using the MDA cell line - cell viability counter screen (AID 743041; note: % is set by controls: 0 for no effect and ±100 for the full control effect; nearly all actives have a fitted effect of over 45% in size). The gist of the method:
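qHTS viability read-out; MDA-kb2 AR-luc; R1881-stimulated; 16 h exposure at 37C, 0% CO2; CellTiter-Fluor, 30 min; fluorescence intensity.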

Experiment [6] is described as follows: qHTS assay to identify small molecule antagonists of the thyroid receptor (TR) signaling pathway (AID 743065). Note: potency is the fitted concentration of half-maximal effect; nearly all actives have a fitted effect of over 55% in size. The gist of the method:
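GH3.TRE-Luc rat pituitary cells carrying two TR response elements driving luciferase were plated for 4 h, given compound plus 1 nM T3 (final), and incubated 23.5 h at 37 C. ONE-Glo luminescence measured reporter inhibition; CellTiter-Fluor fluorescence tracked cytotoxicity.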

The nature of experiment [7]: qHTS assay to identify small molecule antagonists of the estrogen receptor alpha (ER-alpha) signaling pathway - cell viability counter screen (AID 743074; calls by dose curve; note: nearly all actives have a fitted effect of over 45% in size; note: potency is the fitted concentration of half-maximal effect).
A short description of experiment [8]: qHTS assay to identify small molecule antagonists of the estrogen receptor alpha (ER-alpha) signaling pathway using the BG1 cell line (AID 743080; calls by dose curve;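 note: BG1 cells stimulated with 17beta-estradiol alongside compound; nearly all actives have a fitted effect of over 25% in size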; note: potency is the fitted concentration of half-maximal effect). Put shortly:
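Endogenous full-length ER-alpha in BG1-Luc-4E2 cells drives a stably integrated 4×ERE luciferase gene; compounds were tested against 17beta-estradiol over 21.5 h, with luminescence and multiplexed viability fluorescence recorded.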

Experiment [9] can be described thus: qHTS assay to identify small molecule antagonists of the estrogen receptor alpha (ER-alpha) signaling pathway using the BG1 cell line - cell viability counter screen (AID 743081).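 Note: compound given together with 17beta-estradiol as the ER stimulus; nearly all actives have a fitted effect of over 45% in size.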 Note: potency is the fitted concentration of half-maximal effect.
The target of the next experiment is Aromatase (Homo sapiens) (UniProt P11511). The experiment can be described thus: qHTS assay to identify aromatase inhibitors (AID 743083). Note: nearly all actives have a fitted effect of over 55% in size. Note: potency is the fitted concentration of half-maximal effect.
Chain of Aromatase (Homo sapiens) (P11511 whole entry, looked up): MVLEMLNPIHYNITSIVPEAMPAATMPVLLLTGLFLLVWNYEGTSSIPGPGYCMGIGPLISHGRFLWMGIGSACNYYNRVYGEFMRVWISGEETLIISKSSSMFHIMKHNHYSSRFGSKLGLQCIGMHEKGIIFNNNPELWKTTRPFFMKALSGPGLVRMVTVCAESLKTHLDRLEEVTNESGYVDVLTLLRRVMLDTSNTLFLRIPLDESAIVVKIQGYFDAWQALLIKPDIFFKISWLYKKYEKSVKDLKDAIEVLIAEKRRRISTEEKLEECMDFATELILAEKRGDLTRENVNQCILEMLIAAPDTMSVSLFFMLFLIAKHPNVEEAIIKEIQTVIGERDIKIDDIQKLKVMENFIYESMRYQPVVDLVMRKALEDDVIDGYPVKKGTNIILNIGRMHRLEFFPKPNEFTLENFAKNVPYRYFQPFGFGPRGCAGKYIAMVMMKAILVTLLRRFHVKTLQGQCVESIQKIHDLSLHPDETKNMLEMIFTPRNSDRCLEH
Experiment [10] is described as follows: qHTS assay to identify small molecule antagonists of the androgen receptor (AR) signaling pathway - cell viability counter screen (AID 743033; note: nearly all actives have a fitted effect of over 45% in size; note: potency is the fitted concentration of half-maximal effect).
Experiment [11] concerns the target Androgen receptor (Homo sapiens) (UniProt P10275). The experiment can be described thus: qHTS assay to identify small molecule antagonists of the androgen receptor (AR) signaling pathway using the MDA cell line (AID 743042). Put shortly: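 MDA-kb2 cells (human breast carcinoma, stably carrying an MMTV-luciferase reporter responsive to AR and GR) were plated at 3,000 cells/well and preincubated 5 hr at 37C, then given compound plus R1881 agonist for 16 h. ONE-Glo luminescence was read.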

The target in experiment [12] is Estrogen receptor (Homo sapiens) (UniProt P03372). The experiment can be described thus: qHTS assay to identify small molecule agonists of the estrogen receptor alpha (ER-alpha) signaling pathway (AID 743075; calls by dose curve; note: potency is the fitted concentration of half-maximal effect; for activation: % is set by controls: 0 for no effect and ±100 for the full control effect). Conditions: HEK293 ER-alpha-UAS-bla, beta-lactamase FRET ratio, 18 h; activation: at 70.1 µM (top of the series).
Chain of Estrogen receptor (Homo sapiens) (P03372 whole entry, looked up): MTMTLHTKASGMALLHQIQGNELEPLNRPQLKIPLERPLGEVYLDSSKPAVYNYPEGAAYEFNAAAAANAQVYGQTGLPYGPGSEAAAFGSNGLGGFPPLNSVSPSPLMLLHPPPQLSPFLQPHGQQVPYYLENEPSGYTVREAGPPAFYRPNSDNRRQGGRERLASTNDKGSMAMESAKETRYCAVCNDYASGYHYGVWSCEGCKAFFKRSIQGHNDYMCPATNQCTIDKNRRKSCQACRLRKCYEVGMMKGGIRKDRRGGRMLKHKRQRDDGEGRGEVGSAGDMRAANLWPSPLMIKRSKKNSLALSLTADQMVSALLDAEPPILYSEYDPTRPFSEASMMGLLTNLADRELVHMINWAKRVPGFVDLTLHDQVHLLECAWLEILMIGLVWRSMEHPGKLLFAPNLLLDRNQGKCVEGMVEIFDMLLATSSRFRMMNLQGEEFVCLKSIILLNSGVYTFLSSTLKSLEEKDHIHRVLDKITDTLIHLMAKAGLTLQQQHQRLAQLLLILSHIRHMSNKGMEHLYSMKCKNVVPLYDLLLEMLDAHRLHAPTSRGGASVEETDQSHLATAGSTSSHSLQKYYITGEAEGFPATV
A short description of experiment [13]: qHTS assay to identify aromatase inhibitors - cell viability counter screen (AID 743084). Note: potency is the fitted concentration of half-maximal effect.
A short description of experiment [14]: qHTS assay to identify small molecule antagonists of the thyroid receptor (TR) signaling pathway - cell viability counter screen (AID 743064). Note: nearly all actives have a fitted effect of over 50% in size. Note: potency is the fitted concentration of half-maximal effect. The gist of the method: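 Fluorescence from CellTiter-Fluor, added after 23.5 h exposure at 37 °C, reported viability of GH3.TRE-Luc cells co-treated with compound and 1 nM T3. Measured in the same wells as the luciferase TR readout.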

Experiment [15] deals with thyroid hormone receptor (rat, GH3 cells). The experiment can be described thus: qHTS assay to identify small molecule agonists of the thyroid receptor (TR) signaling pathway (AID 743066; calls by dose curve; note: % is set by controls: 0 for no effect and ±100 for the full control effect).
Experiment [16] has as its target Estrogen receptor (Homo sapiens) (UniProt P03372). The experiment can be described thus: qHTS assay to identify small molecule antagonists of the estrogen receptor alpha (ER-alpha) signaling pathway (AID 743069; active = well fitted curve in the direction sought with a large enough effect in the signal ratio in the repeat runs, not every such curve was filed as active; the % refers to the signal ratio; note: % is set by controls: 0 for no effect and ±100 for the full control effect). The gist of the method: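 Screening used a UAS-driven beta-lactamase reporter integrated into HEK293 cells expressing ER-alpha, stimulated with 17beta-estradiol alongside test compounds over 18 hr at 37C; signal came from LiveBLAzer B/G FRET fluorescence.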

Experiment [17] shares this target. Description: qHTS assay to identify small molecule agonists of the estrogen receptor alpha (ER-alpha) signaling pathway using the BG1 cell line (AID 743079). Note: % is set by controls: 0 for no effect and ±100 for the full control effect; nearly all actives have a fitted effect of over 20% in size. Conditions: BG1Luc4E2 cells, ERE-luciferase agonist, 22 h; at 70.3 µM (top of the series).

Each structure is given as a SMILES string. “And” between values parts separate entries of the source, which are not always exact repeats. Equal entries are not always repeated. Records with an inconclusive call do not appear. Some compounds were tested as several samples or in several runs, with calls that do not always agree. The source made the active and inactive calls. Unless noted, calls come from the whole dose curve; as a rule, active = well fitted curve in the direction sought with a large enough effect in the repeat runs; inconclusive = weak or mixed curves; inactive = no such curve, though single readings can be large; an effect the other way counts as inactive or inconclusive.

Chain of Androgen receptor (Homo sapiens) (P10275 whole entry, looked up): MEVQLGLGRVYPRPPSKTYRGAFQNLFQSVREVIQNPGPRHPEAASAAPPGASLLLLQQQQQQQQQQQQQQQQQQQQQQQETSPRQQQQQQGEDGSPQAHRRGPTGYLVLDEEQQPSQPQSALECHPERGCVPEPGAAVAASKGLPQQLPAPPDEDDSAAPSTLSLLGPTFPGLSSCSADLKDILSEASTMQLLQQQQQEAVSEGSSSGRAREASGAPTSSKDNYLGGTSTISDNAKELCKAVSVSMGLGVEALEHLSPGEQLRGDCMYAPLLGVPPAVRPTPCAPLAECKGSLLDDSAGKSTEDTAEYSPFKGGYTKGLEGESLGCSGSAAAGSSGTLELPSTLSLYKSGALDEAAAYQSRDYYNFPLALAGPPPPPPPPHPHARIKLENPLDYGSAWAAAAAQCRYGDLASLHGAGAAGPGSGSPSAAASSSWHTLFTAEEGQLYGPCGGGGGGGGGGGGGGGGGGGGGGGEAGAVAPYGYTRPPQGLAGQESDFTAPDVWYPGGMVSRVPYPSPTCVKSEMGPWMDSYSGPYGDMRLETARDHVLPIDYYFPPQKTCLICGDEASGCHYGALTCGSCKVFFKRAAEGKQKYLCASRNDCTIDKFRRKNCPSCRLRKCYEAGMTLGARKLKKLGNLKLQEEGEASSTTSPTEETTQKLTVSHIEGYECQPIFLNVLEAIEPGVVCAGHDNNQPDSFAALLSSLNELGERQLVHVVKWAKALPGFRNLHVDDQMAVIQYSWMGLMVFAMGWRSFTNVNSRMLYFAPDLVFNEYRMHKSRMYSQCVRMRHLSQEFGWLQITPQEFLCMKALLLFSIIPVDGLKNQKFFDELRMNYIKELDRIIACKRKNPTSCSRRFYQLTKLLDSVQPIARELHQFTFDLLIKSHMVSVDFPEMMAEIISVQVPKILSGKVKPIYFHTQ

Consider `O=C(N/N=C/c1ccccc1O)c1ccncc1`, for which the Potency result in experiment [1], in [5], in experiment [7] and in [9] was “inactive” in each case. The Potency is 4.22 µM (active) in experiment [2]; 2.98 µM (active) in experiment [3]; 5.96 µM (active) in [4]; 29.8 µM (active) in [6]; 18.8 µM (active) in experiment [8]; 5.96 µM (active) in the experiment with Aromatase (Homo sapiens).

On to `COc1cccc2c1C(=O)c1c(O)c3c(c(O)c1C2=O)C[C@@](O)(C(=O)CO)C[C@@H]3O[C@H]1C[C@H](N)[C@H](O[C@@H]2CCCCO2)[C@H](C)O1`, for which the Potency in experiment [1] is 21.3 µM (active); in experiment [2] it was 0.188 µM (active); in experiment [3] it was 0.237 µM (active); in [4], 0.0298 µM (active); in experiment [11] it was 4.22 µM (active); in experiment [6] it was 0.841 µM (active). Moreover, the Potency in experiment [12] is 4.25 µM [activator] (active); in experiment [9], 9.44 µM (active); in experiment [13], 13.3 µM (active). Besides, the Potency result (in experiment [10]; in experiment [7]; in the experiment with Aromatase (Homo sapiens)) was “inactive” each time.

Consider `Cc1cc2c(cc1C(F)(F)F)N(C(=O)Nc1ccc(Oc3cccnc3C)nc1)CC2`, for which the Potency entry in experiment [1], in [10], in [14], in experiment [15], in experiment [16] and in experiment [7] was “inactive” each time. Also, the Potency entry in experiment [12] and in experiment [9] was “inactive” in each case. Further, the Potency is 1.24 µM (active) in experiment [2], 0.781 µM (active) in experiment [3], 22 µM (active) in [4] and 22 µM (active) in [6].

For `CCCC1O[C@@H]2C[C@H]3[C@@H]4CCC5=CC(=O)C=C[C@]5(C)[C@H]4[C@@H](O)C[C@]3(C)[C@]2(C(=O)CO)O1` (some centres not stated), the Potency entry in [1], in experiment [2], in experiment [10], in experiment [14], in experiment [15] and in [7] was “inactive” each time. The Potency result (in experiment [9]; in the experiment with Aromatase (Homo sapiens)) was “inactive” each time. Moreover, the Potency result is “inactive and 48.6 µM (active)” in experiment [3]; “inactive and 68.7 µM (active) and 54.5 µM (active)” in experiment [4]; “inactive and 61.2 µM (active)” in experiment [13].

Consider `CC1=C(/C=C/C(C)=C/C=C/C(C)=C/C=O)C(C)(C)CCC1`, for which the Potency in experiment [1] is 24.4 µM (active); in experiment [2], 13.6 µM (active); in experiment [3], 9.63 µM (active); in experiment [4] it was 12.1 µM (active); in [10], 21.8 µM (active); in experiment [14] it was 7.65 µM (active). The Potency in [6] was 8.58 µM (active); in experiment [7] it was 54.6 µM (active); in experiment [9], 60.8 µM (active); with Aromatase (Homo sapiens), 15.3 µM (active); in experiment [13], 30.5 µM (active). The Potency result in experiment [15] was “inactive”.

As for `O=C(Nc1cccc(Cl)c1)OCC#CCCl`, the Potency was 54.9 µM (active) in experiment [1]; 24.3 µM (active) in [2]; 21.7 µM (active) in experiment [3]; 13.7 µM (active) in experiment [4]; 49 µM (active) in experiment [10]; 24.3 µM (active) in experiment [14]. Moreover, the Potency in [6] is 17.2 µM (active); with Aromatase (Homo sapiens) it was 21.7 µM (active); in experiment [13], 24.3 µM (active). The Potency result in experiment [12] was “inactive”.

In the case of `Nc1ccccc1O`, the Potency result in [1], in [10], in experiment [15], in [16], in [7] and in experiment [12] was “inactive” in each case. For the same compound, the Potency was 7.59 µM (active) in experiment [2]; 6.77 µM (active) in experiment [3]; 5.38 µM (active) in experiment [4]; 26.9 µM (active) in [14]; 42.7 µM (active) in experiment [6]; 67.7 µM (active) with Aromatase (Homo sapiens). Further, the Potency in experiment [13] was 67.7 µM (active).

For the compound `COc1ccc(C(=O)/C(Br)=C\C(=O)O)cc1`, the Potency result in experiment [1], in experiment [10], in experiment [15], in [7], in [12] and in experiment [9] was “inactive” each time. In addition, the Potency entry is “inactive and 3.86 µM (active)” in experiment [2]; “inactive and 6.11 µM (active)” in [3]; 6.11 µM (active) in experiment [4]; 23.7 µM (active) and 30.6 µM (active) in experiment [11]; 48.6 µM (active) in the experiment with Aromatase (Homo sapiens); 17.2 µM (active) in [13]. Moreover, the activation in experiment [17] was 0.472% (inactive).

For `O=C(Oc1cccc2cccnc12)c1ccccc1`, the Potency entry in experiment [1], in experiment [16], in experiment [7], in experiment [12], in experiment [8] and in experiment [9] was “inactive” each time. In addition, the Potency in experiment [2] was 2.66 µM (active); in [3], 2.98 µM (active); in [4], 6.68 µM (active); in experiment [10], 7.56 µM (active); in [14] it was 13.3 µM (active); in [6] it was 13.3 µM (active). Besides, the results for the Potency (with Aromatase (Homo sapiens); in [13]) were 18.8 µM (active) and 21.1 µM (active), respectively.

(Values after PubChem BioAssay (Tox21).)
